dFosB activator = enhances mouse delta FosB homodimer DNA binding; P13346; purified delta FosB, TAMRA-CDK5 oligo fluorescence polarization; percent of positive-control signal above neutral wells; activation, % at 25 µM; hit rate 0.99% among 340,000;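 active means mean activation above about 17%, with every replicate also reaching it, limit read from the data, passing the limit was not always enough; inconclusive means only one of the two conditions met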
Target sequence (P13346 whole entry, looked up): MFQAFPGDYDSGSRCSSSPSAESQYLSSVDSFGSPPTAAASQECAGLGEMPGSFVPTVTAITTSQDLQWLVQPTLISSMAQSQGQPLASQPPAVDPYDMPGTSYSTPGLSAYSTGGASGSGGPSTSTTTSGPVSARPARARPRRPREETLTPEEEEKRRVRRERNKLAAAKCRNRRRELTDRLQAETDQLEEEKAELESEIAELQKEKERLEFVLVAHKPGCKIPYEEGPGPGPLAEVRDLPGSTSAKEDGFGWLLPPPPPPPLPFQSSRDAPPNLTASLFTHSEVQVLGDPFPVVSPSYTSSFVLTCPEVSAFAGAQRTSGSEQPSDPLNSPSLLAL
NCF1 inh = blocks human p47phox regulatory protein of NADPH oxidases; p47phox/p22phox peptide binding, fluorescence polarization, 2 h; inhibition, % at 24.7 µM; hit rate 0.53% among 220,000; AID 1274;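 active means inhibition above about 30%, limit read from the data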;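 further: 0% = p47phox with labelled peptide and 100% = labelled peptide alone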
14-3-3 Bad PPI = disrupts binding of bovine 14-3-3 zeta to phospho-Bad peptide | inhibition, % at 21.7 µM | P63103 | TR-FRET 14-3-3zeta/Dy647-pBad peptide displacement, 1 h | hit rate 0.71% among 220,000 | AID 781;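 active means inhibition above about 70%, limit read from the data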;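 further: 0% = full 14-3-3 plus peptide FRET controls and 100% = background without 14-3-3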
Efa HMGR inh = blocks class II HMG-CoA reductase of Enterococcus faecalis; AID 1066; inhibition, % at 10 µM; hit rate 0.41% among 190,000; purified E. faecalis HMGR, NADPH absorbance 340 nm kinetic;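 active means inhibition above a set limit, the median over all tested compounds plus 3 SD, cut at about 9.5% in these data; inconclusive means no clear call, values can overlap the other calls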;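 further: enzyme runs in reverse so mevalonate oxidation gives rising NADPH absorbance; 0% = complete reaction with DMSO and 100% = background rate lacking mevalonate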
Active calls of the source: *; ? = inconclusive; · = no result shown. Only some compounds are listed: those with a hit (about 1.9% of all), similar ones and a draw of the others.

SMILES	dFosB activator	NCF1 inh	14-3-3 Bad PPI	Efa HMGR inh
CCC1CN2CCc3cc(OC)c(OC)cc3C2CC1CC1NCCc2c1[nH]c1ccc(O)cc21 (configuration not stated)	29*	·	·	·
CCOC(=O)C1=C(C)OC(N)=C(C#N)C12C(=O)N(C)c1ccccc12 (configuration not stated)	0	-18	13	2
O=C1CN=C(c2ccccc2)c2cc(Cl)ccc2N1	-4	·	·	·
NS(=O)(=O)c1ccc(N=Cc2c(O)n(C3CCCCC3)c(=O)n(C3CCCCC3)c2=O)cc1	-11	-24	4	-1
Fc1ccc(C2=CCN(C(c3cccs3)c3nnnn3CCc3ccccc3)CC2)cc1 (configuration not stated)	-9	-55	-7	5
CCN1CCN(C(=O)COc2ccc3c(c2)C(=O)CC2(CCN(C(C)=O)CC2)O3)CC1	-3	-13	3	-2
C=C1C(C)C2C(Cc3ccccc3)NC(=O)C23C(OC(C)=O)C=CC(C)(O)CC(C)CC=CC3C1O (configuration not stated)	-6	·	·	·
CCOC(=O)C1(c2ccccc2)CCN(CCC(=O)Nc2cccc(Br)c2)CC1	18*	·	·	·
CN1C2CCC1C(COC(=O)c1ccccc1)C(O)C2 (configuration not stated)	4	-6	91*	·
COC(=O)C1=C(c2ccc(OC(F)(F)F)cc2)C[C@@H]2CC[C@H]1N2C(=O)N1CCCCC1	-15	·	·	·
COC(=O)C1=C(c2c(C)noc2C)C[C@@H]2CC[C@H]1N2C(=O)NCC1CC1	-3	·	·	·
Cc1ccccc1C1=NCC(=S)Nc2ccc(Cl)cc21	-8	-17	-11	10*
c1ccc(-c2[nH]c[n+](CC3CO3)c2-c2ccccc2)cc1 (configuration not stated)	·	31*	-16	-2
O=C(Cc1ccccc1)N1CCN(CC2CC=CCC2)CC1 (configuration not stated)	-3	-5	77*	-2
CC(=O)c1c(C)n(Cc2ccccc2Cl)c2ccc(O)cc12	4	115*	-3	0
O=c1[nH]c2ccccc2n1C1CCN(CCCC(c2ccc(F)cc2)c2ccc(F)cc2)CC1	28*	-17	0	-2
O=C1CC=C2C3CC4N(CCC45c4cc(O)c(O)cc4N1C25)CC3=CCBr (configuration not stated)	51*	·	·	·
C=C1[C@@H](C)[C@H]2[C@H](Cc3ccccc3)NC(=O)[C@]23OC(=O)/C=C/[C@H](O)CCC[C@@H](C)C/C=C/[C@H]3[C@@H]1O	-2	31*	2	·
CCC(=NCc1ccco1)c1c(O)n(-c2ccccc2C)c(=O)[nH]c1=O	-5	-1	4	·
Cc1nonc1OCCNCCNc1ccc([N+](=O)[O-])c2cccnc12	?	-2	-12	-2
Cc1nc2c(=O)n(C)c(=O)nc-2n(C)n1	-6	0	-10	10*
CCn1c(O)c(C=Nc2ccc(S(N)(=O)=O)cc2)c(=O)n(CC)c1=S	19*	-21	-8	-4
CN(C)c1ccc(/C=C2\C(=O)NC(=O)N(Cc3ccc(F)cc3)C2=O)cc1	?	97*	8	·
CCn1c(O)c(C=Nc2ccc(S(N)(=O)=O)cc2)c(=O)[nH]c1=S	20*	-195	-16	-8
COc1cc2c(ccc3c4cc(OC)c(OC)cc4c[n+](C)c23)cc1O	33*	·	·	·
SMILES	dFosB activator	NCF1 inh	14-3-3 Bad PPI	Efa HMGR inh
CN(C)c1ccc(/C=C2/C(=O)NC(=O)N(CCc3ccc(F)cc3)C2=O)cc1	7	-6	6	0
O=C1NC(=S)N(c2ccc(F)cc2)C(=O)/C1=C\c1ccoc1	-6	-169	76*	-2
CCn1c(O)c(C(c2ccccn2)c2c(O)n(CC)c(=S)[nH]c2=O)c(=O)[nH]c1=S	-3	-6	73*	0
CCOC(=O)C1(c2ccccc2)CCN(CCC(=O)Nc2ccc(C(=O)OC)cc2)CC1	-10	·	·	·
C=CCn1c(O)c(C=NCCN2CCOCC2)c(=O)[nH]c1=S	-9	0	4	·
COc1ccc(O)c(CN2CCCC(C(=O)c3ccccc3SC)C2)c1 (configuration not stated)	-5	-12	-6	-3
O=C(COC(=O)Cc1ccccc1)Nc1nnc(-c2ccccc2)o1	-4	·	·	·
O=C(Cc1ccccc1)N1CCN(CC2CC3C=CC2C3)CC1 (configuration not stated)	-1	4	60	-1
CC1(C)OC(c2ccccc2)=C/C(=C/C=C2C(=O)NC(=O)NC2=O)O1	4	-137	-6	-4
O=C1CC=C2C3CC4N(CCC45c4ccccc4N1C25)CC3=CCO (configuration not stated)	2	·	·	·
